Measured values from publication PMC7862700, “An all-to-all approach to the identification of sequence-specific readers for epigenetic DNA modifications on cytosine”.

Columns and labels:
Assay in all cases: DAPPL (digital affinity profiling via proximity ligation, sequencing); 10 mM Tris-HCl pH 7.5, 50 mM NaCl, 1 mM DTT, 4% glycerol, room temperature, 30 min; GST-TFs on glutathione beads, 16-mer random dsDNA library, 0.1% formaldehyde crosslink after washing; high values mean tight binding
FEV = molecular target: T1, FEV (Homo sapiens, UniProt Q99581 1-238); details: protein: recombinant; tags: N-terminal GST; dsDNA, one strand shown
T1 sequence: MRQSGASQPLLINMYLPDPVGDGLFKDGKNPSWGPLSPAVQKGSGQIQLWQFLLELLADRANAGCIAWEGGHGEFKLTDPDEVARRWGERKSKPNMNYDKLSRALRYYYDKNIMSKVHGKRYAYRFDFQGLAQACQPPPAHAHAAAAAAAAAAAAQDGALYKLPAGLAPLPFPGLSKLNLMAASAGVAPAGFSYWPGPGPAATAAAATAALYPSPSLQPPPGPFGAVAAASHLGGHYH
How it was run: (§1)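 Human transcription factors carrying a GST fusion were produced in yeast, bound to glutathione beads, tagged with DNA barcodes and pooled together with a tag-only sample. Each pool was held with 200 nmole of a random double-stranded 16-mer DNA library in Tris/NaCl/DTT/glycerol buffer for 30 min at room temperature, then washed, crosslinked in 0.1% formaldehyde, proximity-ligated with BsaI/T4 ligase (1 h, 37 °C), PCR-amplified and sequenced on an Illumina NextSeq500. Binding signal is the read frequency of each hexamer for a given factor divided by its frequency in the tag-only sample.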

ETV5 = ETV5 (Homo sapiens, UniProt P41161 1-510); details: protein: recombinant; tags: N-terminal GST; dsDNA, one strand shown
How it was run: as §1

HSF1 = HSF1 (Homo sapiens, UniProt Q00613 1-529); details: protein: recombinant; tags: N-terminal GST; chain copies: 3; dsDNA, one strand shown
How it was run: as §1

SPIC = molecular target: T2, SPIC (Homo sapiens, UniProt Q8N5J4 1-248); details: protein: recombinant; tags: N-terminal GST; dsDNA, one strand shown
T2 sequence: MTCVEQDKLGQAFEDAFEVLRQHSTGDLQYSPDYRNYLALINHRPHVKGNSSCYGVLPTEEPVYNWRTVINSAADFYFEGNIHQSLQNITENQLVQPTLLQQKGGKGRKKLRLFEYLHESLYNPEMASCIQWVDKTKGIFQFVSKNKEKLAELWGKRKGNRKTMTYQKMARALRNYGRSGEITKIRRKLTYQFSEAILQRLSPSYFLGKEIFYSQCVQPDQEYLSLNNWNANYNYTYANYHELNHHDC
How it was run: as §1

ELF4 = ELF4 (Homo sapiens, UniProt Q99607 1-663); details: protein: recombinant; tags: N-terminal GST; dsDNA, one strand shown
How it was run: as §1

ELK4 = molecular target: T3, ELK4 (Homo sapiens, UniProt P28324-2 1-405); details: protein: recombinant; tags: N-terminal GST; dsDNA, one strand shown
T3 sequence: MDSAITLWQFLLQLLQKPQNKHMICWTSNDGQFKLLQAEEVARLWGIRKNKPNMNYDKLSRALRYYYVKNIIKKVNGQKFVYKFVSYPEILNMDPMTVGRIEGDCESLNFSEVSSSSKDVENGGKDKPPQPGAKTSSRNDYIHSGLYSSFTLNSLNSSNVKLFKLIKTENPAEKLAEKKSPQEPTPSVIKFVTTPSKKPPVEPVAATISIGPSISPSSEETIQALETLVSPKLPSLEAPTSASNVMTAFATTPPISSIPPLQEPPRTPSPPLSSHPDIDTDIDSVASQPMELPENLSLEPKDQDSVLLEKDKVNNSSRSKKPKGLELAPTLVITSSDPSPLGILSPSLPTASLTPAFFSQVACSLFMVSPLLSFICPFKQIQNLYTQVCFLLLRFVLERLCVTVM
How it was run: as §1

ETV2 = molecular target: T4, ETV2 (Homo sapiens, UniProt O00321 1-342); details: protein: recombinant; tags: N-terminal GST; dsDNA, one strand shown
T4 sequence: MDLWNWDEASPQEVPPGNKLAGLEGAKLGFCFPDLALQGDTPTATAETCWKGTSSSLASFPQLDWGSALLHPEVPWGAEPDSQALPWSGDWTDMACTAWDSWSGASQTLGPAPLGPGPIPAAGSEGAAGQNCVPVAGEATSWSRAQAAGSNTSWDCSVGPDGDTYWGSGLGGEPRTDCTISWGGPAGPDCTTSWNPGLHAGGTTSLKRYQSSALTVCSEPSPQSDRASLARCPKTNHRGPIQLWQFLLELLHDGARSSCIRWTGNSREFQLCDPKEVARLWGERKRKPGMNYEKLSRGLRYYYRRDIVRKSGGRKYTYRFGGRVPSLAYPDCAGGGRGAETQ
How it was run: as §1

ELF3 = molecular target: T5, ELF3 (Homo sapiens, UniProt P78545 1-371); details: protein: recombinant; tags: N-terminal GST; dsDNA, one strand shown
T5 sequence: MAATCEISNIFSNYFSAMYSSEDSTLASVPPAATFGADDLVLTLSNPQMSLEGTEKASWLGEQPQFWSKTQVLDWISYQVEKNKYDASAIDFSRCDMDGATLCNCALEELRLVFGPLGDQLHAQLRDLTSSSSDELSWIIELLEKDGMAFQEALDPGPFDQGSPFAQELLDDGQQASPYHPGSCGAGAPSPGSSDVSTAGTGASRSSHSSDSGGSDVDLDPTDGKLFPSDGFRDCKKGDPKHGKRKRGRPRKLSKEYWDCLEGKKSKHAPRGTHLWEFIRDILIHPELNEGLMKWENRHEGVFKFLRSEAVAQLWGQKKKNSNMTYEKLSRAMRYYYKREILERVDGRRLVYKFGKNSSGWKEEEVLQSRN
How it was run: as §1

CRX = CRX (Homo sapiens, UniProt O43186 1-299); details: protein: recombinant; tags: N-terminal GST; dsDNA, one strand shown
How it was run: as §1

ETV1 = ETV1 (Homo sapiens, UniProt P50549 1-477); details: protein: recombinant; tags: N-terminal GST; dsDNA, one strand shown
How it was run: as §1

ERF = molecular target: T6, ERF (Homo sapiens, UniProt P50548 1-548); details: protein: recombinant; tags: N-terminal GST; dsDNA, one strand shown
T6 sequence: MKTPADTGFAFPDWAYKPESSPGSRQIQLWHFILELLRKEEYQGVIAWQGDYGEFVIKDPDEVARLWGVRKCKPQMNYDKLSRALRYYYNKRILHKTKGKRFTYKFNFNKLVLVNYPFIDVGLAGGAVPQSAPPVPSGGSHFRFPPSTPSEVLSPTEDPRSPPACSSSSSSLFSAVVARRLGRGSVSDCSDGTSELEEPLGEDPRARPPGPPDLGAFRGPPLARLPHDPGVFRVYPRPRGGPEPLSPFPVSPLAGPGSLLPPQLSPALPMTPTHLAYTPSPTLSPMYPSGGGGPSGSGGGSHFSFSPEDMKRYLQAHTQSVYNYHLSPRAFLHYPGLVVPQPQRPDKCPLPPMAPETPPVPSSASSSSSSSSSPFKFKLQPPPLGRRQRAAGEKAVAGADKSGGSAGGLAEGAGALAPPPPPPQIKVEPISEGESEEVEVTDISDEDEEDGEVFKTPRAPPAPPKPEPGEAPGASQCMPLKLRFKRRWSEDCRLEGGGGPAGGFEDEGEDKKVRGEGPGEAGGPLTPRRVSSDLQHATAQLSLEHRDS
How it was run: as §1

ETV3L = molecular target: T7, ETV3L (Homo sapiens, UniProt Q6ZN32 1-361); details: protein: recombinant; tags: N-terminal GST; dsDNA, one strand shown
T7 sequence: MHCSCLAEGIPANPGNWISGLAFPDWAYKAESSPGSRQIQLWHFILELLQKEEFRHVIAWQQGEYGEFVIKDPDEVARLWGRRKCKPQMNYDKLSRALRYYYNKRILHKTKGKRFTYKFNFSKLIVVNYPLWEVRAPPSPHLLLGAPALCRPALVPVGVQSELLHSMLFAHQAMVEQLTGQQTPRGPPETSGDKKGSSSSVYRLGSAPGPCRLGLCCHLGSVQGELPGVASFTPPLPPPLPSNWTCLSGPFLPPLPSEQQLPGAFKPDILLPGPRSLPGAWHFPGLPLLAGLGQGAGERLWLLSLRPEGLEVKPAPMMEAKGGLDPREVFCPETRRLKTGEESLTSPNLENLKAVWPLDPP
How it was run: as §1

ETS2 = molecular target: T8, ETS2 (Homo sapiens, UniProt P15036 1-469); details: protein: recombinant; tags: N-terminal GST; dsDNA, one strand shown
T8 sequence: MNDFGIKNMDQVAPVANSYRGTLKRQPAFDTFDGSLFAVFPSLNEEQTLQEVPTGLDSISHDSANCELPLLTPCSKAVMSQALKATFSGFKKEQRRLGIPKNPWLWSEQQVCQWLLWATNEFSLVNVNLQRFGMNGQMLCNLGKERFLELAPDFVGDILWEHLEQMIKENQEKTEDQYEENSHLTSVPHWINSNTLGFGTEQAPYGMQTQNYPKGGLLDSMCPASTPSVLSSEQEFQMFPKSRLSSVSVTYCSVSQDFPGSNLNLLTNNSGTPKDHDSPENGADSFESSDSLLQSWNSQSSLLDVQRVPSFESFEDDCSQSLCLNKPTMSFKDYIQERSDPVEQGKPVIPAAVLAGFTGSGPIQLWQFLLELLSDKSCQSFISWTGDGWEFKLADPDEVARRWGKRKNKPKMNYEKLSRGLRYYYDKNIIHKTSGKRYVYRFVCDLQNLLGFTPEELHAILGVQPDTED
How it was run: as §1

SPDEF = molecular target: T9, SPDEF (Homo sapiens, UniProt O95238 1-335); details: protein: recombinant; tags: N-terminal GST; dsDNA, one strand shown
T9 sequence: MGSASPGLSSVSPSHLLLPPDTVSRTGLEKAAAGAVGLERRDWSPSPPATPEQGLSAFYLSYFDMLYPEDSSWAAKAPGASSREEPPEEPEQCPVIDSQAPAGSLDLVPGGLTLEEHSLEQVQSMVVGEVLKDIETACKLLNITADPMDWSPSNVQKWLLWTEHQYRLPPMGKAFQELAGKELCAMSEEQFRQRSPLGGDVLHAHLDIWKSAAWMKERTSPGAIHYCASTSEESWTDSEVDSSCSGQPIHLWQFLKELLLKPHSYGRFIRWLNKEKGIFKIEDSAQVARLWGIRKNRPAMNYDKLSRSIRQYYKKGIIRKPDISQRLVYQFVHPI
How it was run: as §1

ETV7 = molecular target: T10, ETV7 (Homo sapiens, UniProt Q9Y603 1-341); details: protein: recombinant; tags: N-terminal GST; dsDNA, one strand shown
T10 sequence: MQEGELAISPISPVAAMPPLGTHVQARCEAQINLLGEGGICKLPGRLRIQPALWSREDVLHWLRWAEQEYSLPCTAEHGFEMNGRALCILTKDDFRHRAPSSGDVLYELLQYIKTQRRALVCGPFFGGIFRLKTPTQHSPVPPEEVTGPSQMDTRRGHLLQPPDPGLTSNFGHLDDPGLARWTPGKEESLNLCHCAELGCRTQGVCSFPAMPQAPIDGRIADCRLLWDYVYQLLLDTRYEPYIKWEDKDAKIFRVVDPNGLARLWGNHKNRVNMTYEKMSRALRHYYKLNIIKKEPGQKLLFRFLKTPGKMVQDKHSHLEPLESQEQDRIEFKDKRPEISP
How it was run: as §1

ELF5 = molecular target: T11, ELF5 (Homo sapiens, UniProt Q9UKW6-2 1-255); details: protein: recombinant; tags: N-terminal GST; dsDNA, one strand shown
T11 sequence: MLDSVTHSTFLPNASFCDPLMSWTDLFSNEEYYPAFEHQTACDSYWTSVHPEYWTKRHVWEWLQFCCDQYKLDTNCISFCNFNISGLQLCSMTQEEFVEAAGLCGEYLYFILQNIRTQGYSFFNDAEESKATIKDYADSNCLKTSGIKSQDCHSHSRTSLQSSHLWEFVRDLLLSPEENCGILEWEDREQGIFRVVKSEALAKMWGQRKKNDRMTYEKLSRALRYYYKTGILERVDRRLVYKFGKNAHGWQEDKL
How it was run: as §1

ETV3 = molecular target: T12, ETV3 (Homo sapiens, UniProt P41162-2 1-143); details: protein: recombinant; tags: N-terminal GST; dsDNA, one strand shown
T12 sequence: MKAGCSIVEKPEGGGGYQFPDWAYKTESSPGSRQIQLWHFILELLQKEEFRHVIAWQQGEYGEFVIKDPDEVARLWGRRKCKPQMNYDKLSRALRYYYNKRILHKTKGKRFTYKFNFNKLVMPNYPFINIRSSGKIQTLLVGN
How it was run: as §1

ETV6 = ETV6 (Homo sapiens, UniProt P41212 1-452); details: protein: recombinant; tags: N-terminal GST; dsDNA, one strand shown
How it was run: as §1

ETV1, sequence (P50549 whole entry): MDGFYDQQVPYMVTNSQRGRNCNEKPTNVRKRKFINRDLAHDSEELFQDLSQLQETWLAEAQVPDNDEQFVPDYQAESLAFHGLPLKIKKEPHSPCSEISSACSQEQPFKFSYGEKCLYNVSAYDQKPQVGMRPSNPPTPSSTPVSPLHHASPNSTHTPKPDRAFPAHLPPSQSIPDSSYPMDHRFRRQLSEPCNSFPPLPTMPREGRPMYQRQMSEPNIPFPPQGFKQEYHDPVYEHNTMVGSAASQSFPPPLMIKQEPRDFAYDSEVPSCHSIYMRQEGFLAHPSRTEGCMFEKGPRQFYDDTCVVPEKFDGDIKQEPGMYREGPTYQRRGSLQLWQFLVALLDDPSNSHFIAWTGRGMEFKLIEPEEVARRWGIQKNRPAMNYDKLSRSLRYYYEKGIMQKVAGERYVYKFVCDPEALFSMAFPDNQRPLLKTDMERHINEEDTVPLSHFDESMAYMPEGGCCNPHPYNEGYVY
HSF1, sequence (Q00613 whole entry): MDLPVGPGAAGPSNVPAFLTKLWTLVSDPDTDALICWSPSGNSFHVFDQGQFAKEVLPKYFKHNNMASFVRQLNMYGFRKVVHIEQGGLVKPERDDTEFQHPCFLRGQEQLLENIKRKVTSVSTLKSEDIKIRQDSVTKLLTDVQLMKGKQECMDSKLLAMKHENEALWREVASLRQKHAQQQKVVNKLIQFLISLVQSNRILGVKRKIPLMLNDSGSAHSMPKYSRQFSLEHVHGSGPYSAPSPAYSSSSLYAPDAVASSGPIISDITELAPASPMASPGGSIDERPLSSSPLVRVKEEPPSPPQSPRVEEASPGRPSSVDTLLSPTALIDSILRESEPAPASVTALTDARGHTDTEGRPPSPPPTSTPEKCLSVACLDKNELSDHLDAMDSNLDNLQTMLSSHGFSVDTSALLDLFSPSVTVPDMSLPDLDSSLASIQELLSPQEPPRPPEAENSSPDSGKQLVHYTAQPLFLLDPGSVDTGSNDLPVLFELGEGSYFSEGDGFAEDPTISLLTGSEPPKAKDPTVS
ELF4, sequence (Q99607 whole entry): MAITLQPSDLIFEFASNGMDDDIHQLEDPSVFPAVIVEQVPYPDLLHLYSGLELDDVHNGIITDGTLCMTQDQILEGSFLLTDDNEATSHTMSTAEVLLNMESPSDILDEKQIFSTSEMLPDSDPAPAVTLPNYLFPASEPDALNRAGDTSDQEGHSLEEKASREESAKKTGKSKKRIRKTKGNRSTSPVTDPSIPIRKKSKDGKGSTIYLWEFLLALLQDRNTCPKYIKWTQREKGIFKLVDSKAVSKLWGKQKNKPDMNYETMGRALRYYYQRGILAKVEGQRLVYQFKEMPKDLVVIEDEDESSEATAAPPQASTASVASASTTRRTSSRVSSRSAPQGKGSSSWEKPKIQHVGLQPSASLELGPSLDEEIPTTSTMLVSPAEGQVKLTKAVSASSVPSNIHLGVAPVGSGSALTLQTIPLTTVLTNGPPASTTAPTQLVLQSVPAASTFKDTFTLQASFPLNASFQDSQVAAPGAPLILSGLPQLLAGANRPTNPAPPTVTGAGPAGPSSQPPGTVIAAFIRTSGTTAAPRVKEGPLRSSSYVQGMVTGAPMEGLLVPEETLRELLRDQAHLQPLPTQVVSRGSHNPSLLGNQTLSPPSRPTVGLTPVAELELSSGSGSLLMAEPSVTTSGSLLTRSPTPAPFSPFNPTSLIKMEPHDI
ETV5, sequence (P41161 whole entry): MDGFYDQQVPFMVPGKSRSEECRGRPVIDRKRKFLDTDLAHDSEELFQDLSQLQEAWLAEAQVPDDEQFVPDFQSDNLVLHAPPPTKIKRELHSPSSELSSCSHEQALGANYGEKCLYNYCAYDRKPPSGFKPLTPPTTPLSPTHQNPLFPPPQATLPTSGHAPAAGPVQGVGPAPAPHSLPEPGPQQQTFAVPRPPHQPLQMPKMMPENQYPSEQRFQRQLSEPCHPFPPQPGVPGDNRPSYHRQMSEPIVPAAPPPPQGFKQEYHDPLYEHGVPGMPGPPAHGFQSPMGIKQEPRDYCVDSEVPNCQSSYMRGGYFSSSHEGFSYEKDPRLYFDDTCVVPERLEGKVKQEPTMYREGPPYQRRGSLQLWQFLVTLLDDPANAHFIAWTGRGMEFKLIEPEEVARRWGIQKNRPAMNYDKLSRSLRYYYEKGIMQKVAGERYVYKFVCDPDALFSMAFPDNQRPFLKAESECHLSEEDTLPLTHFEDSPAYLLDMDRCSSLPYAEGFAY
CRX, sequence (O43186 whole entry): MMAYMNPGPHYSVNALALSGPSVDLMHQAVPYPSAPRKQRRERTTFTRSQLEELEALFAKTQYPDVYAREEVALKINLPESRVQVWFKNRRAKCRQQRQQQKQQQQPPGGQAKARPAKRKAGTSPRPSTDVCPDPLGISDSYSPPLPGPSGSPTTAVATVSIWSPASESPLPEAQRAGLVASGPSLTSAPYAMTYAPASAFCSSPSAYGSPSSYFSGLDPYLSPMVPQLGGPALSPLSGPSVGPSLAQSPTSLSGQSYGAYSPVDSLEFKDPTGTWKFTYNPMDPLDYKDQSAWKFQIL
ETV6, sequence (P41212 whole entry): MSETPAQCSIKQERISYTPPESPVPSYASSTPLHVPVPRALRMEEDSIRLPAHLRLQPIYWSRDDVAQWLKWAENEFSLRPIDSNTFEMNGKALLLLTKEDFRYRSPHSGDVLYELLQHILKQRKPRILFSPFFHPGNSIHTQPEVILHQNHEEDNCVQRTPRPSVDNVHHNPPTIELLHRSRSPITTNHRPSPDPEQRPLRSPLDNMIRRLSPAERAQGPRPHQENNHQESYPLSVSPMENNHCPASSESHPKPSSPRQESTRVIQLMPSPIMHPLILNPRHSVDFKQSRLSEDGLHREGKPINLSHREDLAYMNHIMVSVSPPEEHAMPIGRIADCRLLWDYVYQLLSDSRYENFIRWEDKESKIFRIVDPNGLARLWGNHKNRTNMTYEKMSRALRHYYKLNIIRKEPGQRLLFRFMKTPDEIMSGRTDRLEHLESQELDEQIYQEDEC

TTTCAC
binding signal (FEV): 1.37 fold enrichment (6-mer frequency, TF over GST control) | binding signal (ETV5): 1.37 fold enrichment (6-mer frequency, TF over GST control) | binding signal (HSF1): 1.23 fold enrichment (6-mer frequency, TF over GST control) | binding signal (SPIC): 1.17 fold enrichment (6-mer frequency, TF over GST control) | binding signal (ELF4): 1.43 fold enrichment (6-mer frequency, TF over GST control) | binding signal (ELK4): 1.52 fold enrichment (6-mer frequency, TF over GST control) | binding signal (ETV2): 1.35 fold enrichment (6-mer frequency, TF over GST control) | binding signal (ELF3): 1.26 fold enrichment (6-mer frequency, TF over GST control) | binding signal (CRX): 1.14 fold enrichment (6-mer frequency, TF over GST control) | binding signal (ETV1): 1.42 fold enrichment (6-mer frequency, TF over GST control) | binding signal (ERF): 1.44 fold enrichment (6-mer frequency, TF over GST control) | binding signal (ETV3L): 1.36 fold enrichment (6-mer frequency, TF over GST control) | binding signal (ETS2): 1.32 fold enrichment (6-mer frequency, TF over GST control) | binding signal (SPDEF): 1.33 fold enrichment (6-mer frequency, TF over GST control) | binding signal (ETV7): 1.4 fold enrichment (6-mer frequency, TF over GST control) | binding signal (ELF5): 1.42 fold enrichment (6-mer frequency, TF over GST control) | binding signal (ETV3): 1.32 fold enrichment (6-mer frequency, TF over GST control) | binding signal (ETV6): 1.3 fold enrichment (6-mer frequency, TF over GST control)
